Reference: the supplement of paper PMC6522484
Where a name gives a salt, the structure may show the parent alone. ± gives the standard deviation of the averaged measurements.

What was measured:
DLD1 [1] = assay: cell viability (CellTiter-Glo) relative to plate median (fraction of plate median); higher = more viable cells; details: 5 µM; treatment time 24 h; reporter: 7TFP
Method in brief: (§1)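 Two independent replicates were averaged for each reported value. Library compounds were applied at a final 5 µM for 24 h to colorectal cancer cell lines stably expressing lentiviral TCF/Wnt firefly luciferase reporters. Firefly luciferase or CellTiterGlo luminescence from each well was normalised to the plate median.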

HCT116 = assay: as above; details: 5 µM; treatment time 24 h; reporter: TCF4/Wnt
Method in brief: as §1

SW480 [2] = assay: as above; details: 5 µM; treatment time 24 h; reporter: 7TFP
Method in brief: as §1

DLD1 [3] = assay: TCF/Wnt firefly luciferase reporter signal relative to plate median (fraction of plate median); higher = higher Wnt reporter signal; details: 5 µM; treatment time 24 h; reporter: 7TFP
Method in brief: as §1

SW480 [4] = assay: as above; details: 5 µM; treatment time 24 h; reporter: 7TFP
Method in brief: as §1

SMILES | cell viability (DLD1 [1]) | cell viability (HCT116) | cell viability (SW480 [2]) | TCF/Wnt firefly luciferase reporter signal (DLD1 [3]) | TCF/Wnt firefly luciferase reporter signal (SW480 [4])
CC1=CC(=O)[C@H]2C(C)(C)CCC[C@]2(C)[C@@]1(O)CCc1ccoc1 | 0.976 ± 0.016 | 1.07 ± 0.15 | 0.998 ± 0.018 | 1.1 ± 0.099 | 0.95 ± 0.043
CC[C@@]1(O)C(=O)OCc2c1cc1n(c2=O)Cc2cc3cc(O)ccc3nc2-1 | 1.05 ± 0.071 | 0.724 ± 0.093 | 0.999 ± 0.14 | 0.871 ± 0.1 | 0.805 ± 0.041
CCN(CC)CCOC(=O)c1ccc(N)cc1 | 1.01 ± 0.12 | 1.05 ± 0.028 | 1.03 ± 0.021 | 1.09 ± 0.092 | 1.06 ± 0.014
C#C[C@]1(O)CC[C@H]2[C@@H]3CCc4cc(O)ccc4[C@H]3CC[C@@]21C | 0.934 ± 0.016 | 0.972 ± 0.054 | 0.9755 ± 0.0092 | 1.08 ± 0.078 | 1.04 ± 0.021
CN(C)CCCN1c2ccccc2Sc2ccccc21 | 0.908 ± 0.056 | 0.908 ± 0.032 | 0.96 ± 0.071 | 0.92 ± 0.021 | 0.895 ± 0.069
CC(C(=O)O)c1cccc(C(=O)c2ccccc2)c1 (stereo not given) | 1.14 ± 0.13 | 0.931 ± 0.035 | 1.04 ± 0.028 | 0.9355 ± 0.0064 | 1.03 ± 0.014
Cc1cc(N)c2ccccc2[n+]1CCCCCCCCCC[n+]1c(C)cc(N)c2ccccc21 | 0.995 ± 0.092 | 0.907 ± 0.042 | 0.989 ± 0.087 | 0.751 ± 0.18 | 0.793 ± 0.11
S=c1[nH]cnc2nc[nH]c12 | 0.733 ± 0.044 | 0.989 ± 0.1 | 0.932 ± 0.012 | 1.22 | 1.03 ± 0.021
c1ccc2c(c1)CN1CCCC1=N2 | 1.03 ± 0.028 | 1.09 ± 0.24 | 0.998 ± 0.032 | 0.935 ± 0.15 | 0.944 ± 0.064
C/N=C(/NC#N)NCCSCc1csc(NC(=N)N)n1 | 1 ± 0.068 | 0.975 ± 0.078 | 1.01 ± 0.014 | 1.12 ± 0.021 | 1.11 ± 0.064
CC(NCCc1ccc(O)cc1)C(O)c1ccc(O)cc1 (stereo not given) | 0.914 ± 0.1 | 0.929 ± 0.1 | 0.933 ± 0.056 | 0.981 ± 0.07 | 0.913 ± 0.027
COc1cc(O)c2c(c1)C(=O)c1cc(C)cc(O)c1C2=O | 0.973 ± 0.017 | 0.979 ± 0.016 | 1.01 ± 0.12 | 0.949 ± 0.015 | 1.09 ± 0.057
CC(C)[C@H](NC(=O)[C@@H]1CCCN1)C(=O)N1CCNC(=O)C1=O [Prolyl-valyl-diketopiperazine] | 1.04 ± 0.12 | 1.14 ± 0.092 | 1.07 ± 0.05 | 0.919 ± 0.013 | 0.962 ± 0.021
Cc1cc(C(C)(C)C)cc(C)c1CC1=NCCN1 | 1.095 ± 0.0071 | 1.06 ± 0.035 | 1.07 ± 0.057 | 0.9565 ± 0.0064 | 0.991 ± 0.098
CC(C)CCC[C@@H](C)[C@H]1CC[C@H]2[C@@H]3CC=C4C[C@@H](O)CC[C@]4(C)[C@H]3CC[C@]12C | 1.03 ± 0.067 | 1 ± 0.11 | 1.015 ± 0.0071 | 1.05 ± 0.081 | 1.04 ± 0.042
C[n+]1cccc(C(=O)[O-])c1 | 1.03 ± 0.021 | 0.938 ± 0.0085 | 1.01 ± 0.018 | 1.15 ± 0.071 | 1.11 ± 0.092
CN1CCc2cccc3c2[C@H]1Cc1ccc(O)c(O)c1-3 | 0.957 ± 0.06 | 1.04 ± 0.088 | 0.992 ± 0.025 | 1.1 ± 0.057 | 0.978 ± 0.088
COc1cc(O)c2c(=O)cc(-c3ccc(OC)c(-c4c(O)cc(O)c5c(=O)cc(-c6ccc(O)cc6)oc45)c3)oc2c1 [GINKGETIN, K salt] | 0.994 ± 0.079 | 0.899 ± 0.04 | 0.9925 ± 0.0092 | 1.1 ± 0.15 | 1.16 ± 0.2
Cc1cc(O)c(C=O)c(O)c1C(=O)O | 0.939 ± 0.14 | 0.939 ± 0.064 | 0.957 ± 0.035 | 1.09 ± 0.14 | 0.9475 ± 0.0035
COc1cc2c(cc1OC)C(=O)C(CC1CCN(Cc3ccccc3)CC1)C2 (stereo not given) | 1.05 ± 0.014 | 1.06 ± 0.042 | 1.06 | 1.12 ± 0.14 | 1.06 ± 0.05
CCOC(=O)C(=O)C1(C(=O)OCC)Oc2cc(OC)cc(OC)c2C(=O)C1c1ccccc1 (stereo not given) | 0.978 ± 0.03 | 0.951 ± 0.23 | 1.01 ± 0.13 | 0.939 ± 0.083 | 1.02 ± 0.069
Cc1ccc(C(=O)c2ccc(CC(=O)O)n2C)cc1 | 0.981 ± 0.098 | 1.01 ± 0.023 | 1 ± 0.053 | 1.07 ± 0.05 | 1.06 ± 0.064
COc1cnc(NS(=O)(=O)c2ccc(N)cc2)nc1 | 0.973 ± 0.0057 | 1.04 ± 0.035 | 1.03 ± 0.035 | 1.04 ± 0.22 | 0.892 ± 0.055
OC[C@@H](O)[C@@H](O[C@@H]1O[C@H](CO)[C@H](O)[C@H](O)[C@H]1O)[C@H](O)[C@@H](O)CO | 1.02 ± 0.038 | 0.904 ± 0.067 | 0.979 ± 0.021 | 0.781 ± 0.083 | 1.03 ± 0.1
CCC(=O)O[C@@H]1[C@@H](OC2C(C)/C=C/C(=O)OC(C)C(CO[C@@H]3O[C@H](C)[C@@H](OC(=O)CC)[C@@H](OC)[C@H]3OC)C3OC3/C=C/C(=O)C(C)(O)CC2C)O[C@@H](C)C[C@H]1OC (stereo not given in full) [Chalcomycin B] | 1.04 ± 0.014 | 1.06 ± 0.064 | 1.11 ± 0.071 | 1.14 ± 0.12 | 0.972 ± 0.2
NS(=O)(=O)c1cc(C(=O)O)c(NCc2ccco2)cc1Cl | 0.993 ± 0.0099 | 1.04 | 1.09 ± 0.042 | 1.095 ± 0.0071 | 1.13 ± 0.057
CC(=O)c1oc2cc3[nH]c(=O)cc(C)c3cc2c1C [2-Acetyl-3,5-dimethylfuro[3,2-g]quinolin-7-one (VFT-05)] | 0.8435 ± 0.0035 | 0.998 ± 0.059 | 0.885 ± 0.0092 | 0.8825 ± 0.0035 | 0.979 ± 0.072
COC(=O)C[C@H]1C2(C)CC34OC5(C)O[C@@]6([C@H](OC(C)=O)C(OC(C)=O)[C@]7(C)C(/C(=C(/O)C(C)C)C(=O)O[C@H]7c7ccoc7)[C@@]6(O5)[C@H](OC(C)=O)[C@@]3(O)C2OC(=O)C(C)C)[C@]14C (stereo not given in full) | 1.02 ± 0.021 | 0.959 ± 0.1 | 1.01 ± 0.021 | 1.05 ± 0.14 | 1.08
CCCCNc1ccc(C(=O)OCCN(C)C)cc1 | 1.04 ± 0.042 | 1.12 ± 0.085 | 1.02 ± 0.035 | 1.1 ± 0.035 | 0.973 ± 0.0085
